Shown are actives, neighbours in structure and some others; about 14% of the full set was active somewhere.
Marburg entry inh – qHTS for inhibitors of binding or entry into cells for Marburg Virus; Marburg virus pseudotyped entry inhibition, cell reporter; AID 540276, 2011; 300,000 compounds, 1.8% hits; Potency, µM (doses to about 37.8 µM), for the others: at the highest dose activity change, negative = inhibition, most hits filed as inhibitors; calls by dose curve; tested in HEK293 cells; note: potency is the fitted concentration of half-maximal effect
Pf growth 96h – Primary qHTS for delayed death inhibitors of the malarial parasite plastid, 96 hour incubation | P. falciparum luciferase reporter growth, 96 h | Potency, µM (titrated, usually from 28.7 µM), without a hit: top-dose activity change, negative = inhibition, actives largely listed as inhibitors | 320,000 compounds, 6.9% hits; note: potency is the fitted concentration of half-maximal effect
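Plates of compound plus infected erythrocytes (2% hematocrit, 0.05% parasitemia final) incubate 96 hours, 37 C, 5% CO2. Detection reagent added; reduced luminescence from the parasites' luciferase reporter flags inhibition.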
HCV inhibitor – qHTS Assay for Inhibitors of Hepatitis C Virus (HCV); Huh7.5.1 HCVcc-Cre infection, luciferase reporter, 44 h; Potency, µM (titrated, usually from 41.8 µM), for the others: at the top dose activity change, negative = inhibition, usual class: inhibitors; 340,000 compounds, 3.4% hits; note: potency is the fitted concentration of half-maximal effect
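1,000 cells/well; 4 h culture; + compound; + HCVcc-Cre (~0.5 moi); 44 h; luciferase substrate, RT 15 min; read 15 sec.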
Lassa entry inh – qHTS for Inhibitors of binding or entry into cells for Lassa Virus; Potency, µM (highest dose often 37.9 µM), inactives show at the top dose activity change, negative = inhibition, usual class: inhibitors; Lassa virus pseudotype entry inhibition, cell reporter; 300,000 compounds, 1.2% hits; calls by dose curve; tested in HEK293 cells; note: potency is the fitted concentration of half-maximal effect; nearly all actives have a fitted effect of over 50% in size
HCMV inh – qHTS Assay for inhibitors of the human cytomegalovirus (HCMV); HFF cells, HCMV-luciferase reporter, 72 h; active compounds read low; 410,000 compounds, 4.5% hits; activity change, negative = inhibition, % at 57.5 µM; in the data active = activity change below about -60%; inconclusive = no clear call, values can overlap the other calls; inactive = above about -39%
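Human foreskin fibroblasts infected with luciferase-reporter HCMV at MOI 1 PFU/cell, compounds at two doses. Luciferase measured 72 h post infection; normalized to buffer-only basal and Salinomycin (10uM) controls.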
Pf growth 48h – Primary qHTS for delayed death inhibitors of the malarial parasite plastid, 48 hour incubation | P. falciparum luciferase growth in erythrocytes, 48 h | Potency, µM (doses to about 28.7 µM), without a hit: at the top dose activity change, negative = inhibition, most hits filed as inhibitors | 310,000 compounds, 5.9% hits; note: potency is the fitted concentration of half-maximal effect
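A one-generation exposure of luciferase-tagged malaria parasites in RPMI 1640/Albumax erythrocyte culture, 37 C and 5% CO2. Inhibition is inferred from decreased luminescence after adding detection reagent.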
* marks the source's active call; other numbers are inactive results; ? = inconclusive; · = no result given; [ ] = remark or other dose. Unless noted, calls come from the whole dose curve; as a rule, active = well fitted inhibition curve with a large enough effect; inconclusive = small, poorly fitted or top-dose-only effect, or another doubt; inactive = no such curve, though single readings can be large or run the other way. % is set by controls: 0 for no effect and ±100 for the full control effect.

SMILES	Marburg entry inh	Pf growth 96h	HCV inhibitor	Lassa entry inh	HCMV inh	Pf growth 48h
CCCS(=O)(=O)N1CCC(C(=O)NCCCOC(C)C)CC1	8%	9.3µM*	-2%	8%	38	3%
COc1ccccc1OCc1nnc(SCC(=O)Nc2nnc(C3CC3)s2)n1C	-15%[46.1 µM]	17%	-21%	-3%	-32	-6%
Cc1c(C)c2c(OCC(=O)Nc3cccnc3)cc3c(c2oc1=O)CCC(C)(C)O3	·	4.1µM*	-5%	·	15	?
O=C(NC(=S)Nc1cc(C(F)(F)F)ccc1N1CCOCC1)c1sc2ccccc2c1Cl	·	3.3µM*	0%	·	5	2.1µM*
N=C(N)c1ccc(N)cc1	3%	?	8%	1%	?	?
COc1cccc(N2CCN(S(=O)(=O)c3ccc4ccccc4c3)CC2)c1	?	4%	22µM*	?	-25	12%
COc1ccc(OC)c(-c2csc(NC(=O)CSCC(=O)Nc3cc(C)on3)n2)c1	·	?	-29%	·	0	?
CC(=O)NCCc1ccc(S(=O)(=O)Nc2ccc3c(c2)OCCO3)cc1	9%[46.1 µM]	·	-4%	-4%[46.1 µM]	-64*	·
O=c1c2ccccc2oc2cc(C#CC3(O)CCCCC3)ccc12	·	·	?	·	-80*	·
Cc1ccc2c(COC(=O)c3n[nH]c4ccccc34)cc(=O)oc2c1	1%	-9%	?	2%	-17	80%
CCCCC[C@@H](C)N1C[C@H](COCc2ccccc2)Oc2cc(N3CC[C@H](N(C)C)C3)ccc2S1(=O)=O	·	·	·	·	-101*	·
COc1ccc(-c2cc3nc(C)cc(N4CCN(C(=O)c5ccoc5)CC4)n3n2)cc1	·	·	·	·	-18	·
Cc1ccc2cccc(OCC(=O)c3cc(C)n(Cc4ccco4)c3C)c2n1	·	?	·	·	2	13µM*
CCCCSCCCNC(=O)c1cn(C)c2ccc(S(=O)(=O)N3CCCCCC3)cc2c1=O	10%[46.1 µM]	·	·	-5%[46.1 µM]	2	·
N=C1C(c2nc3ccccc3s2)=C(O)CN1Cc1ccccc1	?	10%	?	-16%	46	55%
C#CCOCCOCCOCCNc1nc(N2CCN(C(=O)Cn3cc(CCCCN)nn3)CC2)nc(N2CCN(C(=O)[C@H]([C@@H](C)CC)n3cc(CCCCN)nn3)CC2)n1	·	77%	19%	·	0	-6%
CC(=O)Nc1ccc(Nc2cc(C)nc3c(-c4ccc(Cl)cc4)cnn23)cc1	?	167%	?	?	-70*	89%
COc1cc(Br)c(C(=O)c2nccc3cc(OC)c(OC)cc23)cc1OC	?	8%	?	?	50	6.6µM*
CN1CCN(c2ccc(Cl)cc2NC(=O)c2ccc(=O)n(C)n2)CC1	?	?	?	2%	-24	-11%
COC(=O)c1cc(NC(=O)c2c(F)c(F)c(F)c(F)c2F)cc(C(=O)OC)c1	?	?	13µM*	?	-63*	5%
CC(=O)Nc1ccc(Nc2cc(C)nc3c(-c4ccc(Cl)cc4)c(C)nn23)cc1	?	0%	?	?	?	?
COc1ccc(NC(=O)C2Cc3c(-c4cccc(C(C)=O)c4)ccnc3O2)cn1 (stereo not drawn)	·	·	·	·	-32	·
CCCCn1c(NC(=O)C2CCCCC2)nc2ccccc21	?	·	13µM*	-29%	15	?
Cc1ccc2nc(-c3cccc(Br)c3)c(Cc3ccsc3)n2c1	·	·	·	·	41	·
CCN(CC)S(=O)(=O)c1cc(NC(=O)CSc2nc3c(cc2C#N)C(=O)CC(C)(C)C3)ccc1C	?	2.6µM*	?	?	-85*	3.7µM*
CCOc1ccc(NC(=O)CC2C(=O)N(c3ccccc3)C(=O)N2Cc2cccc(OC)c2)cc1 (stereo not drawn)	·	·	·	0%[46.1 µM]	-10	·
COc1ccc(C(=O)Nc2nnc(S(=O)(=O)N(C)c3ccc(C)cc3)s2)cc1	·	·	·	17%[46.1 µM]	73	·
Fc1cccc(Cl)c1CNCc1cccnc1	-15%[46.1 µM]	12µM*	1%	14%[46.1 µM]	-9	11%

Screens from PubChem BioAssay.
